Residue numbers refer to the chain shown, from its start. Over roughly 24,000 sequences, “enrichment r” has its median near 0.99; the highest 2% begin near 3.7. This is one part of a sample in which the highest values are shown more often than they occur.
B1: 107145582_107145702_897_CDS_ENSG00000125266_ENST00000245323|human|control|control (ssRNA)
RNA: GGGAGUUCUACAGUCCGACGAUCGAGCGACAGCGUGGUCGUGUGCUGCGGCGAGUGCUUCCUGUGUCUCCUCCGGUACUUCAGCAAGAGGACCACCAGCGUGAUGAUGAUGACGAUGAAGAUGAUGCAUCCUGAAGCAAUCCCCAACAGAGGAUUGAGCAUCA
B2: chr9:115598534:115598535:+_ENSG00000148158_ENST00000374232|hu_mus|FALSE|FALSE (ssRNA)
RNA: GGGAGUUCUACAGUCCGACGAUCCAGCUUAUAGCCUCCGGUGACGUGCUUGACUGACUCACCCACUCUGCUCAGCAAUGCUAUCCCUUGCUUCUUGUAGGCAUUCAGGUCCUUAGCAGUGAGGAACACAUUGAAGUGUUCAUUCAACAGAGGAUUGAGCAUCA
B3: chrX:165757501:165757502:-_ENSMUSG00000031352_ENSMUST00000112115|mus_hu|FALSE|FALSE (ssRNA)
RNA: GGGAGUUCUACAGUCCGACGAUCGCAGGAGCAGAUGGAGACAAACCCAUGGCUGGAAACAGUGUUGACUGUAAACAAUUUUAAAUUUCCACCUGCUCCAGCCCGUGGUCCCCAGACCAAACCGGCCGCGGCCAGCCUGCCCUUCAACAGAGGAUUGAGCAUCA
B4: chr10:33190432:33190433:-_ENSG00000150093_ENST00000302278|hu_mus|hu_hu_hu_mus_True|58_98 (ssRNA)
RNA: GGGAGUUCUACAGUCCGACGAUCUACAUUUUCCAAACCUGCACAUGAAUAAAACCCUGGCCACAGAGCCCCAAAACUACCUAACUGUGACUAAGAUGCUGCUGCUGUGAGCUUGGUGUUGCAAAAUCCGCCUGAGUAGGAUUCCAACAGAGGAUUGAGCAUCA
B5: 10529348_10532452_191_CDS_ENSG00000160049_ENST00000377038|human|control|control (ssRNA)
RNA: GGGAGUUCUACAGUCCGACGAUCCAGGGUGACUGGUGUCAGGGACUUAUCAAUGGCCAGAAUGUCACAGGCCUUGCUCCUCAGGUCUUCGAGGCAGGAGGCGGCCACGCCGUGCUGUUCGCGGCUGUAGUUGCGGCGCAGCAGCAACAGAGGAUUGAGCAUCA
B6: chr4:125586161:125586162:-_ENSG00000151458_ENST00000504087|hu_hu|FALSE|FALSE (ssRNA)
RNA: GGGAGUUCUACAGUCCGACGAUCUUGUGUAGUGGCAACAGCUGAUUUAUAAAAUUUAAAGAUUUUAAUUUCAAAAAUAUCUAUUAAGGAGUUUUAUAUUUGGAGGACAAUUUUUACUUUUUAAUGGAGCAGAAGCCAUUUUCACAACAGAGGAUUGAGCAUCA
B7: chr4:125586161:125586162:-_ENSG00000151458_ENST00000504087|hu_hu|motif|central (ssRNA)
RNA: B6 RNA with U81G, A82G
B8: chr1:60041781:60041782:+_ENSMUSG00000041040_ENSMUST00000036540|mus_hu|mus_mus_mus_hu_False|1_38 (ssRNA)
RNA: GGGAGUUCUACAGUCCGACGAUCAAGUUUACAAUAGUAAAGUAAAUGCAGUAGUGGCAAAUUUUCUUUUAUUUUCCUUCACAAAAGAAAAUCUUUAGAUCUCAGUUCUAGUCUUGGACAUAGUGAAAGCUAUAAAUGCCACUGCAACAGAGGAUUGAGCAUCA
B9: chr8:13147844:13147845:+_ENSMUSG00000031446_ENSMUST00000016680|mus_hu|FALSE|FALSE (ssRNA)
RNA: GGGAGUUCUACAGUCCGACGAUCUACAAUAUUAACAAUCUCUAGACACAACGAACUUAUAAGAAAAAAAAAAUAGAAAUCUGUUUGGUCUUUCUUAGACCACAUAUCAUGGAACUCAUAAAUGAAAAUUUUCAAAGAUAGAAACAACAGAGGAUUGAGCAUCA
B10: 105048333_105048453_1516_3pUTR_ENSG00000148798_ENST00000369849|human|control|control (ssRNA)
RNA: GGGAGUUCUACAGUCCGACGAUCAGCAUUAACUUUUUCAAAGCAAUGGAAUUAUAUUUUUUGGCUUGAAAUGGUGGUUUCUUCUAUAUUUGAUUUCUCGGUUUUCUUAGUAGAUAUUACUGUCUCCUCUAAUAUUUCUUCAAACAACAGAGGAUUGAGCAUCA
B11: chr12:86641468:86641469:-_ENSMUSG00000034290_ENSMUST00000040992|mus_mus|FALSE|FALSE (ssRNA)
RNA: GGGAGUUCUACAGUCCGACGAUCGCAAUAUUAAGAGAGAUAGCCAACCUUUUUUUUGGGGGGGGGGUUUGGUUAAAUGAAACAAUAUUAAUUUAGCUGUGUGUAGUACAGAGGAUAUGGUACUUAUCAAAGGAGCUGCUGUGGCAACAGAGGAUUGAGCAUCA
B12: 24223610_24223730_1957_3pUTR_ENSG00000173960_ENST00000309033|human|control|control (ssRNA)
RNA: GGGAGUUCUACAGUCCGACGAUCUUUUGAAAGAAAAUAAAAUGGAAAGGGAAUAGGCUUUUUAGAAAGAUAAUUUUCUUUUAUUACAUUUUUAUAAAGUGUAGAAAUGUGAGUAGGCAGAUUAAUCUUGAUACUAUACUGAGCCAACAGAGGAUUGAGCAUCA
B13: chrX:147030410:147030411:+_ENSG00000102081_ENST00000218200|hu_mus|FALSE|FALSE (ssRNA)
RNA: GGGAGUUCUACAGUCCGACGAUCACUUCAUGCCCUGUGCCAUCUUGCCUACUAUUUGUCUUUGGCCUAACAAAGUUUUCUAAAAUGGAGUAAGAAUUACGGAAAUGGUAGAGGAAAUAUAACUUCGGAAUUAUGUAGCUUAUUCAACAGAGGAUUGAGCAUCA
B14: chr4:17841332:17841333:+_ENSG00000109805_ENST00000514176|hu_hu|FALSE|FALSE (ssRNA)
RNA: GGGAGUUCUACAGUCCGACGAUCCUUUUGUAUAGACUCGAAUUUCUGGCGAGCACGGACUUGUUAAGAUCUCAUUGCAAAUUUUCAUAGCCAAAUUGUCAUGUACUGUUAAGGCCUGAUAAUCUUGGGAAGUCUUGGCCUGAGCAACAGAGGAUUGAGCAUCA
B15: chr17:56552419:56552420:-_ENSMUSG00000013236_ENSMUST00000086828|mus_mus|mus_mus_mus_hu_False|28_78 (ssRNA)
RNA: GGGAGUUCUACAGUCCGACGAUCAAAAAAUACACUAUUUAAAAAAAAUGAAAUGUCAGAAAAAGAAGUUACACUGAGAGUUUUAAAAGAAAGCUGGAUUCUGGUCCUUGCCAAAAGUCCCCAGGCUGCAGAGCGGGGAGGAGCCAACAGAGGAUUGAGCAUCA
B16: chr17:56552419:56552420:-_ENSMUSG00000013236_ENSMUST00000086828|mus_mus|mus_mus_mus_hu_False|28_98 (ssRNA)
RNA: B15 RNA with U38A, U39A, G58C, A59G, A60G, A61G, A63U, G64A, A65C
B17: chr17:56552419:56552420:-_ENSMUSG00000013236_ENSMUST00000086828|mus_mus|mus_mus_mus_hu_False|28_58 (ssRNA)
RNA: B15 RNA with G58C, A59G, A60G, A61G, A63U, G64A, A65C, G77C, G79C, U81A
B18: chr17:56552419:56552420:-_ENSMUSG00000013236_ENSMUST00000086828|mus_mus|mus_mus_mus_hu_False|28_48 (ssRNA)
RNA: GGGAGUUCUACAGUCCGACGAUCAAAAAAUACACUAUUUAAAAAAAAUGAAAUGUCACGGGAUACAGUUACACUGAGAGUUUUAAAAAAAAAUAAGAUUCUGGUCCUUGCCAAAAGUCCCCAGGCUGCAGAGCGGGGAGGAGCCAACAGAGGAUUGAGCAUCA
B19: chr7:149068622:149068623:-_ENSMUSG00000025139_ENSMUST00000001950|mus_hu|mus_mus_mus_hu_False|78_88 (ssRNA)
RNA: GGGAGUUCUACAGUCCGACGAUCGUGAGGCCUCUGAGUGUGGCUUGUGCUCUGCAGUGUCUGCAGUUUGUUAAUAUCACGGAACAUACCAUCUAGAACGUUCCAGUCCCGCCUGACACCUUCAUUCCCAAUGGAGAAGAAAUCCAACAGAGGAUUGAGCAUCA
B20: chr5:135101456:135101457:-_ENSMUSG00000040731_ENSMUST00000036125|mus_mus|motif|central (ssRNA)
RNA: GGGAGUUCUACAGUCCGACGAUCACCCAAGAGUGCACCGUCAUAAGUCAGAGCCUCCUUCAGGGAAUCCACCUCAUCAAAUUCGGCAUAGCAGAACCCUUUAAAUUUGUCUGUGUCUUUGUCUCUGACUAGCCGCACACUCCGCAACAGAGGAUUGAGCAUCA
B21: chrX:130830059:130830060:+_ENSMUSG00000033578_ENSMUST00000037687|mus_mus|FALSE|FALSE (ssRNA)
RNA: GGGAGUUCUACAGUCCGACGAUCGGGCCAUGAUAGUUAUGGUUCGUGGGGAUGCCAUGGGGUCACCAAGGCAGGUCCCAACUAAUCCCUCUGCUUUGCGCAGCCCGGCUGUCAAGGCGCAGGCAGUUAGCACAGGGAGAGCUACAACAGAGGAUUGAGCAUCA
B22: chr1:163117127:163117128:-_ENSG00000143248_ENST00000313961|hu_mus|FALSE|FALSE (ssRNA)
RNA: GGGAGUUCUACAGUCCGACGAUCUGCUACAAAGGAUGUAACUCAACUCACAGGGCAACUUUUGGAAGCCUGACCAGAUGACUACUUGAUUAGCUCCUUAUAAAAUUCAGAGCGCACAAAGCGGGGCAGAGAAUCCUUCUCCAUCAACAGAGGAUUGAGCAUCA

biological target: T1, UNK ZnF1-3 (human, UniProt Q9C0B0 31-174); test: nsRBNS (natural sequence RNA bind-n-seq); RBNS binding buffer (assumed for nsRBNS): 25 mM Tris pH 7.5, 150 mM KCl, 3 mM MgCl2, 0.01% Triton X-100, 500 ug/ml BSA, 20 U/ml SUPERase-In, 4 C; UNK is unkempt and MSI1 is Musashi-1; names of the RNAs are library labels; protein concentration not given here; high values mean tight binding
T1 sequence: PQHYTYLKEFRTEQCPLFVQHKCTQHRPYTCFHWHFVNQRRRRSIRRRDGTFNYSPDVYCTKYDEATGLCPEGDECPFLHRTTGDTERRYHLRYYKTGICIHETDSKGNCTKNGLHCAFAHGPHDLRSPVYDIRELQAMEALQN

Row | Binder | binding signal [enrichment R]
1 | B1 | 1.32
2 | B2 | 0.557
3 | B3 | 0.781
4 | B4 | 1.55
5 | B5 | 0.999
6 | B6 | 4.35
7 | B7 | 4.45
8 | B8 | 0.52
9 | B9 | 3.59
10 | B10 | 4.33
11 | B11 | 3.28
12 | B12 | 3.4
13 | B13 | 1.78
14 | B14 | 0.957
15 | B15 | 3.64
16 | B16 | 6.54
17 | B17 | 4.14
18 | B18 | 6.32
19 | B19 | 0.733
20 | B20 | 0.437
21 | B21 | 0.967
22 | B22 | 1.14

Source: article PMC12136788
